# Data: the supplement of paper PMC3334620
# The full ranking holds about 33,000 sequences; the median of “E-score (-0.5 to 0.5)” is about -0.035, and the highest 2% start at about 0.35. The sample holds the highest values, similar sequences and a random draw of the others, so the mix is not that of the screen.
# Target: T1, Pdr3 (UniProt P33200)
# T1 sequence: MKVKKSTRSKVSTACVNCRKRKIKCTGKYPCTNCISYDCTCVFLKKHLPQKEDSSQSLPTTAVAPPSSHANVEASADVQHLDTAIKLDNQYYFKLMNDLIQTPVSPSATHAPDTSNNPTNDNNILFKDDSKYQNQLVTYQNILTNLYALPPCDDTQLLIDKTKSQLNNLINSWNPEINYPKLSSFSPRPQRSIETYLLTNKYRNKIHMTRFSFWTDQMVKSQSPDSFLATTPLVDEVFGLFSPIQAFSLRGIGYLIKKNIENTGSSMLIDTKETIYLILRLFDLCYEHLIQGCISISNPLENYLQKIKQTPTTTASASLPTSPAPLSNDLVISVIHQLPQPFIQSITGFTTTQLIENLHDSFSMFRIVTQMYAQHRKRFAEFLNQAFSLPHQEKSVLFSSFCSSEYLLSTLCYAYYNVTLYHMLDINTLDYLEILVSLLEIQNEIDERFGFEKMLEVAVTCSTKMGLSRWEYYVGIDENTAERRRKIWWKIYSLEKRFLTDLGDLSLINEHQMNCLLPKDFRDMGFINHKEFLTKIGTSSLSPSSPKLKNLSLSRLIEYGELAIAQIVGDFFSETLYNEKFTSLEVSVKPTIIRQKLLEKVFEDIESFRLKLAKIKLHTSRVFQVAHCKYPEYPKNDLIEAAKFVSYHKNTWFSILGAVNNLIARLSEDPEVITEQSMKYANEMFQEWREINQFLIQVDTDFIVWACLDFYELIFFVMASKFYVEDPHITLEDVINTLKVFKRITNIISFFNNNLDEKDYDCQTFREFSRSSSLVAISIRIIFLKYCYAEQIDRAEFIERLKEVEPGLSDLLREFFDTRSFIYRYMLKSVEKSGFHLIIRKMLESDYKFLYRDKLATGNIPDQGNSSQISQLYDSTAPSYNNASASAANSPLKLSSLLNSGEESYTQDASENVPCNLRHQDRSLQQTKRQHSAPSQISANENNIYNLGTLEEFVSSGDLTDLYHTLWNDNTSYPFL
# Assay: PBM E-score (8-mer binding enrichment) (E-score (-0.5 to 0.5)); higher = stronger / more preferred TF binding
# Conditions: protein concentration: 200 nM; construct: GST-full length
# Procedure, shortened: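 The E-score, a modified Wilcoxon-Mann-Whitney statistic, was computed by the Universal PBM Analysis Suite for every ungapped eight-base word pooled with its reverse complement. Scans behind it were normalised with masliner after bound GST-tagged yeast transcription factors were detected with fluorescent anti-GST. The proteins, at about 100-200 nM, had been applied to universal all-10-mer Agilent arrays made double-stranded by primer extension.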
row,Sequence,PBM E-score
1,GGGAATTA,0.118
2,GTGGTGGA,-0.0783
3,TGGCGGAA,0.359
4,ATTGGCGA,-0.2
5,CATTTCCC,0.203
6,CTGGGAAG,-0.176
7,CGGAAGCA,0.428
8,CGGAACCA,0.483
9,CGGTACCA,0.0596
10,GGAACCTA,0.3
11,CCACGGAC,0.34
12,TAGGAACA,-0.0452
13,GTGCAGTA,-0.0405
14,CGGCGGAA,0.456
15,ATCGGACG,0.209
16,CGAGAGCG,0.0432
17,CGATCTTC,0.0584
18,ATATCTGC,-0.044
19,GCCAGTAC,-0.0709
20,GCGATTCC,0.34
21,ACTCCGCA,0.154
22,AGCCGGTC,-0.0317
23,TTCGGCAA,-0.0284
24,CCGCCCGG,0.407
25,CTGTTCCC,0.0618

row,Sequence,PBM E-score
1,AACTGGCA,-0.0302
2,CCCTGAAA,-0.0909
3,CGGACCCC,0.198
4,TTACGGAA,0.419
5,GACGCGGC,0.0937
6,ATTTCCCA,0.0046
7,CCCGGAGG,0.165
8,CCTCAACC,-0.118
9,TCCCGAAA,0.206
10,ATCCGGTC,0.215
11,CACCCAAG,-0.071
12,TCCGTCGA,0.39
13,ATCCGTGC,0.267
14,CGCTACCG,0.141
15,CGGAAGTC,0.421
16,GATTCCGA,0.454
17,CATCCGGC,0.295
18,ATTAAGAG,-0.0729
19,ATGATCTA,0.0443
20,GCGCGGCA,0.237
21,AGCGGATA,0.3
22,GGGGAATA,0.121
23,ATCCCCCG,0.278
24,CCACCCGA,0.216
25,AGTCGGAG,0.134

row,Sequence,PBM E-score
1,AAACCTAC,-0.103
2,ACCGGGGC,0.224
3,CGACCGGA,0.358
4,ATTTTCCA,0.122
5,CCTCCCGA,0.103
6,ACACCCGG,0.291
7,CGCGCTCC,0.308
8,ACAACTTC,0.167
9,AACAGATC,-0.0307
10,ATCGGGAA,0.279
11,CGCCGGAC,0.316
12,CGGACTCA,0.31
13,CCAGTGCC,-0.1
14,AACGGACT,0.0833
15,CGGATCGC,0.279
16,CGAACGGC,0.177
17,AGAAGGGA,-0.323
18,AGGCTACT,-0.167
19,GCCGTGAC,0.133
20,GCCGAAAA,0.276
21,CTCCGGTA,0.321
22,ACACGGCC,0.14
23,ATGCGCGG,0.355
24,CGGAAGCC,0.416
25,ATGCCGGC,0.341

row,Sequence,PBM E-score
1,CAAACGGG,0.184
2,CACCCGCA,0.115
3,CCGGGAAA,0.344
4,CTCACCAA,0.136
5,ACTACCCT,-0.179
6,ATGCGGAG,0.0777
7,CCCGGGGC,0.338
8,CCCATTGC,-0.0113
9,CTAGCAAA,-0.187
10,CCATTCCG,0.425
11,GAGGATCC,0.235
12,GGGATCCC,0.374
13,CGGTTAAA,0.0999
14,AAATAGGT,-0.15
15,CACGGACG,0.324
16,CCGGGGCG,0.374
17,ATATCCCA,0.229
18,AGCATTTG,-0.0766
19,AGGAGATA,-0.182
20,AGCGGGGG,-0.158
21,AAATGATG,0.133
22,TCAACGGA,0.359
23,GGTTTCGA,0.134
24,CACAGAAG,-0.109
25,CGGCCGAC,0.315

row,Sequence,PBM E-score
1,ATTCGGAC,0.275
2,CGGCGCCG,0.463
3,GCAGCCAC,0.0849
4,GCGTTGCC,0.126
5,CCCGGGCC,0.397
6,CAGGGATA,-0.193
7,ATCCGGAG,0.433
8,CTGAAATC,0.0707
9,CGATTGCG,0.202
10,AACACGGG,0.116
11,GTCCGGAC,0.481
12,AGATGGAG,-0.127
13,AATTCCCT,-0.207
14,ATTCCAGA,0.0594
15,TCGCGAAA,0.131
16,GGCGGGCA,0.219
17,CTGAGTGA,0.179
18,ACACGGAC,0.299
19,CAACTTTA,-0.0602
20,ATTTCCAC,0.131
21,GACACGGA,0.393
22,AGCAGCAC,-0.129
23,CAGGTAAA,-0.0305
24,TAGCCGAA,0.0812
25,CGGCCGGC,0.371

row,Sequence,PBM E-score
1,GCGGAGAC,0.336
2,ACCACAGG,-0.238
3,CCGGAAAG,0.414
4,ACGCGGGC,0.17
5,AGATTCCT,-0.088
6,CGCGGGTC,0.331
7,CCTCTAGC,-0.247
8,CACTTACG,0.121
9,ACTTTCGA,-0.0188
10,CCGGAAGA,0.403
11,ACTTCCGC,0.385
12,CAACCGCG,0.369
13,GCGGATCA,0.296
14,CTACGGAC,0.0596
15,AGGTTCCG,0.478
16,CCGCCGCC,0.244
17,CGGGACCG,0.373
18,ACCCGCCC,0.348
19,TCTGTGAA,-0.0705
20,GTCCGCAC,0.215
21,ACGGAGTC,0.193
22,GCGGAAAC,0.415
23,CGCACGGC,0.142
24,ATGGGCCG,0.0292
25,CAATCATG,-0.189

row,Sequence,PBM E-score
1,CGGACCCG,0.392
2,CTTGCGGA,0.137
3,CTCTTCAG,-0.243
4,AAGGAAAC,0.0238
5,ACCGGAAC,0.474
6,TCGCCACA,-0.00326
7,AGGGATTA,-0.132
8,AGGTGTGA,-0.138
9,CGGAAGGA,0.396
10,GACGGAGA,0.322
11,CCTTGACA,-0.209
12,CCACAGGA,-0.15
13,CGCGGTCC,0.384
14,CTTTCCCA,0.0901
15,CCACTGCA,-0.0534
16,CTACAAAG,-0.116
17,ACCTGACT,-0.131
18,AGTCTTAG,-0.224
19,CCGGCCTA,0.184
20,ACTCCGAA,0.238
21,AGCCGAGC,0.267
22,AGCCCGGA,0.355
23,GGGGATGA,0.0246
24,CGTTCCCC,0.146
25,ATCGGATA,0.325

row,Sequence,PBM E-score
1,CGCGGATC,0.431
2,CCTCCGGA,0.416
3,CTACTCCA,-0.162
4,CCAACCGC,0.146
5,CCGGACTC,0.363
6,TGCGATAA,0.0592
7,ATCCGCCG,0.387
8,CAGGAAAA,0.0238
9,CGAAGGTA,0.0358
10,ATGTTCCA,0.0325
11,TACACGGA,0.3
12,CGTCGACC,0.0668
13,GCGGGAAA,0.332
14,ACGGATCA,0.366
15,AAAATGAG,-0.188
16,CCTTTCCG,0.387
17,GAGTAGCC,-0.153
18,AATTCCGC,0.397
19,GGTCGGCA,-0.00943
20,ACTCCGTC,0.206
21,CCCGCGAC,0.175
22,CGAGCTGA,0.143
23,TAGCGGGA,0.14
24,ACACGGAT,0.302
25,GGGAACAA,0.188

row,Sequence,PBM E-score
1,AGCCTTTA,-0.193
2,CACCCGGC,0.234
3,ATAATCAT,0.0794
4,GCTCTGAA,-0.126
5,GAGATAAA,0.122
6,CTTACCAA,-0.108
7,ATCTCCGG,0.4
8,AATATTAA,0.244
9,GACAAGGA,-0.0759
10,CATCCGAA,0.282
11,ACTTGGTG,-0.141
12,GGCCAGAC,0.075
13,GACCGGGC,0.0834
14,CCTCGGCC,0.251
15,CGGCGGAG,0.372
16,CGGAGCCG,0.369
17,CCCGGAAG,0.419
18,CAGCACAC,-0.275
19,GCGGATTA,0.204
